The structures appear in SMILES notation. Results filed as inconclusive are left out. Where a call stands in place of a potency, no number is given. The source made the active and inactive calls. The call rests on the fitted dose curve; in most records, active means well fitted cell-killing curve with a large enough effect; inconclusive means small, poorly fitted or top-dose-only effect; inactive means flat fitted curve, though single readings scatter.
Potency means the concentration at half of the fitted maximal effect.

The assay can be described thus: qHTS of pediatric cancer cell lines to identify multiple opportunities for drug repurposing: Confirmatory screen for BT-12 cells (AID 1347112).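 Further: viability read after 48 h of compound exposure; nearly all actives have a fitted effect of over 55% in size.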 The following applies: BT-12 rhabdoid tumor cells, viability; series mostly up to 45.9 µM. From the text:
Drug repurposing or repositioning has been offered as a strategy for drug development in oncology programs. This approach has special potential for childhood cancers and other rare or orphan diseases, where the expected return on new drug development has been a disincentive to pharmaceuticals.
In this project we exploit the poly-pharmacology of drugs to discover new indications via phenotypic screening of a panel of 19 well-characterized cell lines derived from solid tumors seen in children and adolescents. The goal is to identify approved drugs with previously unrecognized anticancer properties that has the potential to reveal new mechanisms and biological processes involved in carcinogenesis or drug resistance. We employed a titration-based paradigm (quantitative high-throughput screening or qHTS), where all compounds were tested at multiple concentrations for their effect on cell viability. Concentration-response curves (CRCs) were derived directly from the primary screen, and both potency and efficacy values were used to identify compounds with robust bioactivity profiles. We screened the NIH Chemical Genomics Center (NCGC) Pharmaceutical Collection (NPC) and Mechanism Interrogation Plate (MIPE) small molecule collections of approved and investigational compounds against these cell lines; and measured metabolically active cells after 48 hours of compound treatment as a proxy for cell viability.
Assay Submitter: Nathalia J. Martinez, National Center for Advancing Translational Sciences, National Institutes of Health, Rockville, MD, USA; email: natalia.martinez@nih.gov
[1] Shen, M et al. Quantitative high-throughput phenotypic screening of pediatric cancer cell lines identifies multiple opportunities for drug repurposing. Oncotarget 2017 Dec 19;9(4):4758-4772. PMID 29435139.
The cells were obtained from University of North Carolina (UNC), Pediatric Preclinical Testing Program (PPT), and Coriell Institute (CI).
qHTS cell viability assay:
Cells were assayed in growth media at a density of 500-1,000 cells/well. Five microliters of cells were dispensed into 1,536-well, white, solid-bottom, TC-treated plates (Greiner Bio One) using a multidrop dispenser and incubated at 37 degrees C, 5% CO2, under a humidified atmosphere for 5 hours. Twenty-three nanoliters of compounds and controls (neutral control DMSO or positive control bortezomib at final concentration of 2.3 µM) were subsequently transferred by Kalypsys pintool. For primary screens, the MIPE collection was tested at 11-point dilutions (final concentrations range from 0.78 nM to 46 µM) and the NPC collection at 8-point dilutions (final concentrations range from 0.59 nM to 46 µM). Compounds tested in follow-up screens were assayed at 11-point dilutions. Cells were incubated for 48 hours, followed by addition of 3 µL of CellTiter-Glo (Promega). After a 15 min incubation at room temperature, samples were analyzed for luminescence intensity using a ViewLux High-throughput CCD imager equipped with clear filters.
(qHTS replaces the single test concentration by a dilution series.)
On to `Cc1ccc(C(=O)Oc2ccc(C(O)CNC(C)(C)C)cc2OC(=O)c2ccc(C)cc2)cc1` (stereo not drawn), for which the Potency entry is “inactive”. Take `Nc1ccc2cc3ccc(N)cc3nc2c1`: the Potency was 16.5 µM (active). To `CC(=O)OCC(=O)[C@@]1(O)CCC2C3CCC4=CC(=O)CC[C@]4(C)C3[C@@H](O)C[C@@]21C` (stereo partly drawn) belongs “inactive”. For `CC(=O)O[C@@H]1C(=O)O[C@@H]2[C@H]1OC(=O)[C@@H]2OC(C)=O`, the Potency entry was “inactive”. In the case of `CCCCC(CC)CNC(=O)CC(C)OC(=O)CCC(=O)O` (stereo not drawn), the Potency entry was “inactive”.

For the compound `Cc1cc(OCCOCC[N+](C)(C)Cc2ccccc2)ccc1C(C)(C)CC(C)(C)C`, the Potency was 13.1 µM (active).

`O=c1[nH]sc2cc(Cl)ccc12`: the Potency was 16.5 µM (active). With `CCC1=C[C@@H]2CN(C1)Cc1c([nH]c3ccccc13)[C@@](C(=O)OC)(c1cc3c(cc1OC)N(C)[C@H]1[C@@](O)(C(=O)OC)[C@H](OC(C)=O)[C@]4(CC)C=CCN5CC[C@]31[C@@H]54)C2`, the Potency is 0.0522 µM (active). To `CCOC(=O)O[C@]1(C(=O)OCCl)CC[C@H]2[C@@H]3CCC4=CC(=O)C=C[C@]4(C)[C@H]3[C@@H](O)C[C@@]21C` belongs “inactive”; to `CCC(=O)O[C@]1(C(=O)COC)[C@@H](C)C[C@H]2[C@@H]3CCC4=CC(=O)C=C[C@]4(C)C3(F)[C@@H](O)C[C@@]21C` (stereo partly drawn), “inactive”; to `CC[C@@]1(O)C(=O)OCc2c1cc1n(c2=O)Cc2c-1nc1ccccc1c2/C=N/OC(C)(C)C`, 1.04 µM (active). To `C[C@H]1C[C@@H]2[C@H]([C@@H](O)C[C@@]3(C)[C@H]2CC[C@]3(O)C(=O)CO)[C@@]2(C)C=CC(=O)C=C12` belongs “inactive”.

Regarding `C[C@]12CCC(=O)C=C1CC[C@@H]1[C@@H]2[C@@H](O)C[C@@]2(C)[C@H]1CC[C@]2(O)C(=O)COC(=O)CCC(=O)O`, the Potency entry is “inactive”.

For the compound `CC(C)(C)CC(=O)OCC(=O)[C@@]1(O)CC[C@H]2[C@@H]3CCC4=CC(=O)C=C[C@]4(C)[C@H]3[C@@H](O)C[C@@]21C`, the Potency entry is “inactive”.

Take `CCN(CC)CC(=O)OCC(=O)[C@@]1(O)CC[C@H]2[C@@H]3CCC4=CC(=O)CC[C@]4(C)[C@H]3[C@@H](O)C[C@@]21C`: the Potency entry is “inactive”.

On to `CO[C@@H]1[C@@H](OC)[C@H](C)[C@@](O)(CC(=O)O)O[C@H]1[C@H](C)[C@H]1O[C@@]2(CC[C@@](C)([C@H]3CC[C@@](C)([C@@H]4O[C@@H]([C@H]5O[C@](C)(O)[C@H](C)C[C@@H]5C)C[C@@H]4OC4C[C@H](OC)[C@@H](OC)[C@H](C)O4)O3)O2)C[C@H](O)[C@H]1C` (stereo partly drawn), for which the Potency was 0.657 µM (active). To `O=[N+]([O-])c1ccc(O)c2ncccc12` belongs 20.8 µM (active); to `CC(=O)OCC(=O)[C@@]1(O)[C@H](OC(C)=O)C[C@H]2[C@@H]3CCC4=CC(=O)C=C[C@]4(C)[C@@]3(F)[C@@H](O)C[C@@]21C`, “inactive”; to `CN(C)CCN(Cc1ccsc1)c1ccccn1`, “inactive”. To `CCCC(=O)O[C@]1(C(=O)COC(=O)CC)CC[C@H]2[C@@H]3CCC4=CC(=O)CC[C@]4(C)[C@H]3[C@@H](O)C[C@@]21C` belongs “inactive”; to `CCc1cc2cc(OC)c(OC)cc2c(Cc2ccccc2)n1`, “inactive”. To `CCCCC(=O)OCC(=O)[C@H]1[C@H](C)C[C@H]2[C@@H]3C[C@H](F)C4=CC(=O)C=C[C@]4(C)[C@@]3(F)[C@@H](O)C[C@@]21C` belongs 14.7 µM (active). As for `Nc1c2ccccc2nc2ccccc12`, the Potency is 3.69 µM (active).

The values above are taken from PubChem BioAssay (NCATS).
